Where “and” joins values, the source holds several entries; their conditions need not be identical. Identical values can stand only once. Compounds without any hit were thinned out: in the full panel of roughly 83,000, 20% have a hit.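 Growth was measured after 48 h exposure to one concentration of compound in 96-well plates. Values under 10 count as active.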 Values without a mark were called inactive. Calls of active or inactive are those of the source.

Among the data in PubChem BioAssay (NCI) are growth values, retold here.

The test system of the experiment is MDA-MB-468 breast. As to the kind of experiment: NCI-60 one-dose screen, 48 h (100 = growth as untreated, 0 = no growth, -100 = all killed). To be noted: 10 µM unless noted.
Regarding `N#Cc1ccc(C2C3=C(CCCC3=O)OC3=C2C(=O)c2ccccc2C3=O)cc1` (stereo not given), the growth was -16.1% (active).

As to `C#CCN=C[C@]12CC[C@@H](C(=C)C)[C@@H]1[C@H]1CC[C@@H]3[C@@]4(C)CCC(=O)C(C)(C)[C@@H]4CC[C@@]3(C)[C@]1(C)CC2`, the growth was 40.3%.

Turning to `S=C(Nc1ccc(-c2nc(N3CCOCC3)c3cccn3n2)cc1)Nc1cccnc1`, the growth was 34.8%.

Consider `CCCCCCCCCc1cc(CN2CCCCC2)c(O)c(CN2CCCCC2)c1`, for which the growth was 40.4%.

For the compound `CCCN=C1NC(=O)/C(=C/c2nc(-c3ccc(OC)cc3)n3ccccc23)S1`, the growth was 101%.

Turning to `CCOC(=O)c1csc(N)n1`, the growth is 95.6% and 91.5%.

With `COc1ccc2[nH]c(=O)c3c4ccccc4cn3c2c1`, the growth was 38%.

With `CCCCCCCCCCSC(=N)N` (tested in a mixture with another compound), the growth is -9.42% (active).

As for `COc1cc(/C=C/c2cc(O)c(C(C)=O)c(O)c2)cc2c1O[C@]1(C)CC[C@@H](O)C(C)(C)[C@H]1C2`, the growth was 77.6%.

Take `COc1ccc2c(c1)C(=O)/C(=C/c1ccccn1)CC2`: the growth was 40.4%.

Consider `CCOC(=O)c1cn2ncnc(Oc3ccc(NC(=O)NCCN4CCOCC4)c(Cl)c3)c2c1C`, for which the growth is 85.1%.

As to `CC1OC(OC2C(OC3CCC4(C)C(CCC5(C)C4CC=C4C6CC(C)(C)CCC6(CO)C(O)CC45C)C3(C)C)OC(C(=O)O)C(OC3OC(COC4OC(CO)C(O)C(O)C4O)C(O)C(O)C3O)C2O)C(O)C(O)C1O` (stereo not given), the growth was -80.5% (active).

On to `CCN(CC)CCCC(C)Nc1c2ccc(C)cc2nc2ccc(OC)cc12` (stereo not given), for which the growth is -65.1% (active).

Consider `S=c1cnc2ccccc2[nH]1`, for which the growth is 108%.

Take `CN(C)c1nc(-c2cccs2)n2nc(-c3ccc(Cl)cc3)cc2n1`: the growth is 33.6%.

For the compound `CN1C(=O)C(=Cc2cn(Cc3ccccc3)c3ccc(Br)cc23)C(=O)N(C)C1=O`, the growth is -49.4% (active).

In the case of `CCCCC1=C(Br)C(=O)c2ncccc2C1=O`, the growth was 84.2%.

As for `S=C=Nc1ccc2ccccc2c1`, the growth is 97.3%.

As to `COc1ccc2c(c1)C(=O)/C(=C/c1cccnc1)CC2`, the growth was 100%.

For the compound `CCOC(=O)OCC(=O)[C@@]1(O)CC[C@H]2[C@@H]3CCC4=CC(=O)CC[C@]4(C)[C@H]3[C@@H](O)C[C@@]21C`, the growth is 123%.

Turning to `O=C(CC(CC(=O)c1ccccc1)c1ccccn1)c1ccccc1`, the growth was 102%.

`N#Cc1c(-c2ccc(Cl)cc2)nc2c(c(-c3ccccc3)nn2-c2ccccc2)c1-c1ccc(O)cc1`: the growth is 31.2%.

As for `O=C(NOCCO)c1cc(CN2OCCCC2=O)c(F)c(F)c1Nc1ccc(I)cc1F`, the growth was 114%.

As for `CCCCCC(=O)OCc1ccccc1`, the growth was 97.3%.

As to `CN(C)S(=O)(=O)c1ccc(-c2nc(C(Cl)Cl)nc3cc(-c4ccc(F)cc4)nn23)cc1`, the growth was -46.2% (active).

With `Oc1ccc(CSc2nnc(-c3ccc(Cl)cc3)o2)c2cccnc12`, the growth was 26.3%.

With `O=C(Nc1ccccc1)Nc1ccc(Nc2ncnc3sc4c(c23)CCCC4)cc1`, the growth is 96.9%.

As to `Cn1ncc2c(=O)nc3c(-c4ccccc4)n[nH]n3c21`, the growth is 101%.

Take `COc1ccc(C(=O)C2C(c3ccc(OC)cc3)CN(C)C23C(=O)Nc2ccccc23)cc1` (stereo not given): the growth is 95.4%.

`C/C(=N\O)C1(O)CCCCC1`: the growth is -9.98% (active).

`COc1cc2cc(OC(C)=O)c3cc4c(cc3c2c(OC)c1OC)OCO4`: the growth was 96.4%.

With `O=S(=O)(NCCCNc1nccc(-n2ccc3cccnc32)n1)c1ccc(Br)cc1`, the growth was 90.3%.

`CC(C)c1ccc(S(=O)(=O)NC(=O)NC2CCCC2)cc1`: the growth was 96.2%.

For the compound `N=c1sc(Cc2cc(Cl)ccc2Cl)cn1CC(=O)c1ccccc1`, the growth was 61.3%.

`CCCCc1nc(Cl)c(C2CC(c3ccc(Cl)cc3)=NN2c2cc(Cl)cc(Cl)c2)[nH]1` (stereo not given): the growth was 88.3%.

Regarding `CCc1ncnc2c1ccn2C(C)c1ccc(OC)c(F)c1` (stereo not given), the growth is -1.21% (active).

With `Cc1ccc2ccc3ccc(C)nc3c2n1.Cc1ccc2ccc3ccc(C)nc3c2n1.Oc1c(Cl)cc(Cl)c2ccc(CN3CCCCC3)nc12.[Ru]`, the growth was -80% (active).

For the compound `CCOC(=O)C(=Cc1ccccc1[N+](=O)[O-])C(=O)OCC`, the growth was 34.3%.

For `CNCCCn1c2c(c3ccc(Cl)cc3c1=O)C(=O)c1cc(OC)cnc1-2`, the growth was 67.2%.

Consider `COc1cc(C(c2c[nH]c3ccccc23)N2CCCC2)ccc1OCc1ccccc1` (stereo not given), for which the growth is 53.9%.
